# Results as given in publication PMC7862700, “An all-to-all approach to the identification of sequence-specific readers for epigenetic DNA modifications on cytosine”.
# Key:
# Test in all cases: DAPPL (digital affinity profiling via proximity ligation, sequencing); 10 mM Tris-HCl pH 7.5, 50 mM NaCl, 1 mM DTT, 4% glycerol, room temperature, 30 min; GST-TFs on glutathione beads, 16-mer random dsDNA library, 0.1% formaldehyde crosslink after washing; high values mean tight binding
# [1] = molecular target: T1, FEV (Homo sapiens, UniProt Q99581 1-238); settings: protein: recombinant; tags: N-terminal GST; dsDNA, one strand shown
# T1 sequence: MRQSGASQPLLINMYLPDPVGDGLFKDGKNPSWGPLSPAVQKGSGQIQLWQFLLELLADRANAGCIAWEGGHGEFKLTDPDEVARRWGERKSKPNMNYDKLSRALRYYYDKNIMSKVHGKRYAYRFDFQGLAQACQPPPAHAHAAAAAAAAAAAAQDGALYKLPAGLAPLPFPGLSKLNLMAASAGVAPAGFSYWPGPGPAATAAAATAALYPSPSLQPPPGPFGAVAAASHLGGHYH
# How it was run: (§1)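 Human transcription factors were made in yeast as GST fusions, captured on glutathione beads and barcoded with DNA. With a tag-only sample included, the pool was incubated with 200 nmole of a random double-stranded 16-mer DNA library in Tris/NaCl/DTT/glycerol buffer at room temperature for 30 min, then crosslinked with 0.1% formaldehyde after washing, ligated by proximity, amplified and sequenced. For binding signal, each hexamer's read frequency for a factor is divided by its frequency for the tag-only sample.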
# [2] = molecular target: ETV5 (Homo sapiens, UniProt P41161 1-510); settings: protein: recombinant; tags: N-terminal GST; dsDNA, one strand shown
# Chain of ETV5 (P41161 whole entry): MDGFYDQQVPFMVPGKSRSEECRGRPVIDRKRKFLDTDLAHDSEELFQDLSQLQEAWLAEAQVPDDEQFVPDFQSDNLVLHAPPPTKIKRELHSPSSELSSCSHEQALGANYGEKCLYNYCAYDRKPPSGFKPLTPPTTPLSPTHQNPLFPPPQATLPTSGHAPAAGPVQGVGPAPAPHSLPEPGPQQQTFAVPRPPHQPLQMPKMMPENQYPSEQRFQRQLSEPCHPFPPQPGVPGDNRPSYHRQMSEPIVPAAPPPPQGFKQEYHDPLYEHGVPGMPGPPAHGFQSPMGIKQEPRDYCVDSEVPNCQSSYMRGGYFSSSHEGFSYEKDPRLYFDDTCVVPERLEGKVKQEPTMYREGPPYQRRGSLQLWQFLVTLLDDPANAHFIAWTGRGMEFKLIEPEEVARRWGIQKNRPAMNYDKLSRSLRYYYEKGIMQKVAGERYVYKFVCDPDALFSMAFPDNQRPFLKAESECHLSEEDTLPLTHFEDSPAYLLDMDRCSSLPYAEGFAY
# How it was run: as §1
# [3] = molecular target: HSF1 (Homo sapiens, UniProt Q00613 1-529); settings: protein: recombinant; tags: N-terminal GST; chain copies: 3; dsDNA, one strand shown
# Chain of HSF1 (Q00613 whole entry): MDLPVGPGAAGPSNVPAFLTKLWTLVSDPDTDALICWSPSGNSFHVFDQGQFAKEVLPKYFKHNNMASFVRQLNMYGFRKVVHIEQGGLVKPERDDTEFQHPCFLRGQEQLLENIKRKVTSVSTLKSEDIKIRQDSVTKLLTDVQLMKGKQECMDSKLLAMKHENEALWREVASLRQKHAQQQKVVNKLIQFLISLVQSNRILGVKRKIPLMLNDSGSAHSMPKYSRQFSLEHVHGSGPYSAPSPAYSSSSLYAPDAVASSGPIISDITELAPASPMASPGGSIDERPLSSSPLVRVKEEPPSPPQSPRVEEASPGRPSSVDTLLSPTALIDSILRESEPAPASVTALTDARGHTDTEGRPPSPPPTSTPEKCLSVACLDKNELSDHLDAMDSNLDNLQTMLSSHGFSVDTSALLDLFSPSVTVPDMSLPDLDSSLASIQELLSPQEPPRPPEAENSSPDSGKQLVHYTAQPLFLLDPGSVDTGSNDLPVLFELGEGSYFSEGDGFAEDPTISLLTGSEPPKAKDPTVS
# How it was run: as §1
# [4] = molecular target: T2, SPIC (Homo sapiens, UniProt Q8N5J4 1-248); settings: protein: recombinant; tags: N-terminal GST; dsDNA, one strand shown
# T2 sequence: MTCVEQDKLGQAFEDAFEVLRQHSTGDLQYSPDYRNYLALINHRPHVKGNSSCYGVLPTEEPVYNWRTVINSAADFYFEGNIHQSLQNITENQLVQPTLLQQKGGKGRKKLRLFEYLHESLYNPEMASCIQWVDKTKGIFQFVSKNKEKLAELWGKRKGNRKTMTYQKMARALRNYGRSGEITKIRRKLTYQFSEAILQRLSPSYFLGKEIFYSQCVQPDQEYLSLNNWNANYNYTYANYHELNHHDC
# How it was run: as §1
# [5] = molecular target: ELF4 (Homo sapiens, UniProt Q99607 1-663); settings: protein: recombinant; tags: N-terminal GST; dsDNA, one strand shown
# Chain of ELF4 (Q99607 whole entry): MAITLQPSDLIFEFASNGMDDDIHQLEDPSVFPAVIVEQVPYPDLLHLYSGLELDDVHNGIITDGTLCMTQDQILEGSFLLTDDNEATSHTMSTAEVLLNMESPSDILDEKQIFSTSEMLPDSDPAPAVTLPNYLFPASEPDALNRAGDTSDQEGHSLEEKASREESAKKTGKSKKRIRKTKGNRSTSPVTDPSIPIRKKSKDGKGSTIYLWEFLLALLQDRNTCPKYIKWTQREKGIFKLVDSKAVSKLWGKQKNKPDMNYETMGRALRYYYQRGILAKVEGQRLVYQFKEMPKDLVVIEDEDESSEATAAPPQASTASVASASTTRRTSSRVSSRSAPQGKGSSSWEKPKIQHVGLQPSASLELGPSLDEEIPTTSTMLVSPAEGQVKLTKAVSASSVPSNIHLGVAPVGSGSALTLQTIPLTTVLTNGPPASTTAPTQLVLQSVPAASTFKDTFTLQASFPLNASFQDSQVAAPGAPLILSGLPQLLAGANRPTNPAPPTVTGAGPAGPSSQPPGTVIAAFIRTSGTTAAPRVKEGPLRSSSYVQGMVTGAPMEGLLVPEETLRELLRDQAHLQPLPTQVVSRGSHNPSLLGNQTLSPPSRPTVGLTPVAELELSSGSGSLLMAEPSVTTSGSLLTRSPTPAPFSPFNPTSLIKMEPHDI
# How it was run: as §1
# [6] = molecular target: T3, ELK4 (Homo sapiens, UniProt P28324-2 1-405); settings: protein: recombinant; tags: N-terminal GST; dsDNA, one strand shown
# T3 sequence: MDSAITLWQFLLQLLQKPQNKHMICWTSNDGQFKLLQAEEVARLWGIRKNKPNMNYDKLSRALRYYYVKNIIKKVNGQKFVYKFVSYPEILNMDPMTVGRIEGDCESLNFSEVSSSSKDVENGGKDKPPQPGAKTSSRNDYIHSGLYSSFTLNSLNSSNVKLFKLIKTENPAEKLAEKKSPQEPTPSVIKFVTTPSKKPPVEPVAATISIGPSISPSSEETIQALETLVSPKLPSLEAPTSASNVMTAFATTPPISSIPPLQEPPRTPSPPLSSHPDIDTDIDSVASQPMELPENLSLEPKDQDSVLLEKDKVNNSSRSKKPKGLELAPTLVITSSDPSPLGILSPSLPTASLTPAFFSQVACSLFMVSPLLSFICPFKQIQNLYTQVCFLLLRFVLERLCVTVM
# How it was run: as §1
# [7] = molecular target: T4, ETV2 (Homo sapiens, UniProt O00321 1-342); settings: protein: recombinant; tags: N-terminal GST; dsDNA, one strand shown
# T4 sequence: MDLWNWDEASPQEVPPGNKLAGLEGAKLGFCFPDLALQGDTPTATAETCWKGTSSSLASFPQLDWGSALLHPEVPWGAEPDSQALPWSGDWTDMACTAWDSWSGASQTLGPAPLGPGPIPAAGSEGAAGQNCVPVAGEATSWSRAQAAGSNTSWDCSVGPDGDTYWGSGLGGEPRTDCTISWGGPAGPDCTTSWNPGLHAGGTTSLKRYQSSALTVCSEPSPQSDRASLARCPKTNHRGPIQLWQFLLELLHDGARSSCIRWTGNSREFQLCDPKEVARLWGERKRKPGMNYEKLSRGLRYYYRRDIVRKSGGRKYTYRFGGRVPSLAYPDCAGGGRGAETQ
# How it was run: as §1
# [8] = molecular target: T5, ELF3 (Homo sapiens, UniProt P78545 1-371); settings: protein: recombinant; tags: N-terminal GST; dsDNA, one strand shown
# T5 sequence: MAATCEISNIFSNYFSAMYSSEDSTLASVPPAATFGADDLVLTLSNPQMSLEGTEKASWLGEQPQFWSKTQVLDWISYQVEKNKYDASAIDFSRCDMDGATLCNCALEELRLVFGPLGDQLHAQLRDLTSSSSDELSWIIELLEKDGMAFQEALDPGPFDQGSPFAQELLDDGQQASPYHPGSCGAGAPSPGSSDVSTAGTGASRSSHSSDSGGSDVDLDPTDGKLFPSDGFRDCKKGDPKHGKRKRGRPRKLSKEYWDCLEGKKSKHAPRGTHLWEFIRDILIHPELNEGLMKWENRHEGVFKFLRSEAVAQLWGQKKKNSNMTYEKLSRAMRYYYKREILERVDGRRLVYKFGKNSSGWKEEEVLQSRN
# How it was run: as §1
# [9] = molecular target: CRX (Homo sapiens, UniProt O43186 1-299); settings: protein: recombinant; tags: N-terminal GST; dsDNA, one strand shown
# Chain of CRX (O43186 whole entry): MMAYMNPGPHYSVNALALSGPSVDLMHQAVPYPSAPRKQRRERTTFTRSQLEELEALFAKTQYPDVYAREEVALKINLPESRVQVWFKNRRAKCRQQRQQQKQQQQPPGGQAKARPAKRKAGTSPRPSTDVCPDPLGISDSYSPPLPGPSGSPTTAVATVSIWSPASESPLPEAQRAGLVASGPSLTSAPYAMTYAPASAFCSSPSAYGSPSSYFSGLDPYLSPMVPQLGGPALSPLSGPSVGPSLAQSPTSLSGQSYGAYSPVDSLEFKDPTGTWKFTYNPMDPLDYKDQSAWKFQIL
# How it was run: as §1
# [10] = molecular target: ETV1 (Homo sapiens, UniProt P50549 1-477); settings: protein: recombinant; tags: N-terminal GST; dsDNA, one strand shown
# Chain of ETV1 (P50549 whole entry): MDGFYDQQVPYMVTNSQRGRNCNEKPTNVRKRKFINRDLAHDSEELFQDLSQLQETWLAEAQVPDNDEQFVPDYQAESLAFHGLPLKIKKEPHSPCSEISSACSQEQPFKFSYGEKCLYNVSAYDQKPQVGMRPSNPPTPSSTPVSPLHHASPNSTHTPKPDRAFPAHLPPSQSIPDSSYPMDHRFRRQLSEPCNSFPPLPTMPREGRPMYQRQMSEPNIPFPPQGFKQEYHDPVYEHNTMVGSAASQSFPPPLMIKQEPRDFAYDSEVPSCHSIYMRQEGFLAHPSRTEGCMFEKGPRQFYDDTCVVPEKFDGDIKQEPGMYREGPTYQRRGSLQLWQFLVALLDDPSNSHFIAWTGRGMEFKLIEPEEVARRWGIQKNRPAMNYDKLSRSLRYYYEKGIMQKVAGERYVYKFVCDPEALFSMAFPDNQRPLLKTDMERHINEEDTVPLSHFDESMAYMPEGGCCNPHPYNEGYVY
# How it was run: as §1
# [11] = molecular target: T6, ERF (Homo sapiens, UniProt P50548 1-548); settings: protein: recombinant; tags: N-terminal GST; dsDNA, one strand shown
# T6 sequence: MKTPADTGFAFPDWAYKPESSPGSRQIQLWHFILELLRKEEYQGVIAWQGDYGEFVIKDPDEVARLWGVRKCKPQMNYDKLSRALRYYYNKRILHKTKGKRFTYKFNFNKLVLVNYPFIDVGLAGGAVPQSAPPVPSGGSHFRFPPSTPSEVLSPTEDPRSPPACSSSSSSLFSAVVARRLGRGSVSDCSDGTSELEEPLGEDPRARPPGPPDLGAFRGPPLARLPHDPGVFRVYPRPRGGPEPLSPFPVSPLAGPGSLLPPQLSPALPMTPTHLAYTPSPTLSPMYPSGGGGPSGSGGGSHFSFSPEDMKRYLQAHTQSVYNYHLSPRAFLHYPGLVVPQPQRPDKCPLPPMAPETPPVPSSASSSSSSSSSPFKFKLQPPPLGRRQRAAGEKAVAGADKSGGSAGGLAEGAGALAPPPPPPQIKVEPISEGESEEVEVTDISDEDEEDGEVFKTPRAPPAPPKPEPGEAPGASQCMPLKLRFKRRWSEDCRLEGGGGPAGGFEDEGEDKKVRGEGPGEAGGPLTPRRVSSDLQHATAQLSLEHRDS
# How it was run: as §1
# [12] = molecular target: T7, ETV3L (Homo sapiens, UniProt Q6ZN32 1-361); settings: protein: recombinant; tags: N-terminal GST; dsDNA, one strand shown
# T7 sequence: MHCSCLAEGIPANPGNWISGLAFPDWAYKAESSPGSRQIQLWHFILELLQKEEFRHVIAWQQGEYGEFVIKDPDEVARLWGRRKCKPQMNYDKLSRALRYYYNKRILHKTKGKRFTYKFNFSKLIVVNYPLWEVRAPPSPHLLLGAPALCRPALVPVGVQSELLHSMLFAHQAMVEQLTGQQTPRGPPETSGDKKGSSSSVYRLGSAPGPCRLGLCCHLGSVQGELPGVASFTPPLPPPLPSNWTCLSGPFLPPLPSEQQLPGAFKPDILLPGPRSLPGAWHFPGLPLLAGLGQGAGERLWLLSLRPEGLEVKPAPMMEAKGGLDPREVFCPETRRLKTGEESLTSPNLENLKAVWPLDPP
# How it was run: as §1
# [13] = molecular target: T8, ETS2 (Homo sapiens, UniProt P15036 1-469); settings: protein: recombinant; tags: N-terminal GST; dsDNA, one strand shown
# T8 sequence: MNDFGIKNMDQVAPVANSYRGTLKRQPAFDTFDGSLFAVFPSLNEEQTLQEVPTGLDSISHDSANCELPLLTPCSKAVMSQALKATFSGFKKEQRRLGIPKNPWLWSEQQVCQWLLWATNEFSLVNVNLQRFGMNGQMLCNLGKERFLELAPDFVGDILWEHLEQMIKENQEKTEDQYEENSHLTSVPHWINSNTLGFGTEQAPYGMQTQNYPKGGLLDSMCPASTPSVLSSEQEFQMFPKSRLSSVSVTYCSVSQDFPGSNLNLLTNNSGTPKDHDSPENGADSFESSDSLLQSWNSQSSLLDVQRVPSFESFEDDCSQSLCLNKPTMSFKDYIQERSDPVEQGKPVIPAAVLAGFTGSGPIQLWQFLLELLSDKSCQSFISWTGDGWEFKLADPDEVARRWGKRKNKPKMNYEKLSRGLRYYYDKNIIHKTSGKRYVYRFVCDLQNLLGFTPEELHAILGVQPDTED
# How it was run: as §1
# [14] = molecular target: T9, SPDEF (Homo sapiens, UniProt O95238 1-335); settings: protein: recombinant; tags: N-terminal GST; dsDNA, one strand shown
# T9 sequence: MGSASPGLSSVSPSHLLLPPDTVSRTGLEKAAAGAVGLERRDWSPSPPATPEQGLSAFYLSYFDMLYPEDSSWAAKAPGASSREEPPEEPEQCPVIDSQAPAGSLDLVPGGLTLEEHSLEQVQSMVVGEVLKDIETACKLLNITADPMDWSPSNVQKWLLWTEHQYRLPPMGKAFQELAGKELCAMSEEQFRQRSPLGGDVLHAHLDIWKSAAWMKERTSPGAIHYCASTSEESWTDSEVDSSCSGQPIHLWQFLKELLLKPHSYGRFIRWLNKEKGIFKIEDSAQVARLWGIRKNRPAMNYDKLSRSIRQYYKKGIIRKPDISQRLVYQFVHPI
# How it was run: as §1
# [15] = molecular target: T10, ETV7 (Homo sapiens, UniProt Q9Y603 1-341); settings: protein: recombinant; tags: N-terminal GST; dsDNA, one strand shown
# T10 sequence: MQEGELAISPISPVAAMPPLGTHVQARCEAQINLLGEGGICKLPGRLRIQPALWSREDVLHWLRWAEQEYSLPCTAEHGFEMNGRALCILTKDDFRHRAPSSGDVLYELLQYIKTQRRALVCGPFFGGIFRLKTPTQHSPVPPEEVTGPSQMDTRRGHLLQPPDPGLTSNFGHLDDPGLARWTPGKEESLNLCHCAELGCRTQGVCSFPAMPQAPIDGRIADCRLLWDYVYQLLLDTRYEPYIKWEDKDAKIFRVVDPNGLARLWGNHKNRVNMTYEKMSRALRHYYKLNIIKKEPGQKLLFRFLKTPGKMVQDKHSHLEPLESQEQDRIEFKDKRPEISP
# How it was run: as §1
# [16] = molecular target: T11, ELF5 (Homo sapiens, UniProt Q9UKW6-2 1-255); settings: protein: recombinant; tags: N-terminal GST; dsDNA, one strand shown
# T11 sequence: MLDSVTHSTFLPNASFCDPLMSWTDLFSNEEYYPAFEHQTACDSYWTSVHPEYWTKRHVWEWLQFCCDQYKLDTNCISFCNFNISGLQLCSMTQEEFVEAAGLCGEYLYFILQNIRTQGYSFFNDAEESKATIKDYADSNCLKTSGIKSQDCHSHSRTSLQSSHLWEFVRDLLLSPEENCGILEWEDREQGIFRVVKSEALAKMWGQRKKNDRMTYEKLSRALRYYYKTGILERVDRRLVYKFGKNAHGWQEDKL
# How it was run: as §1
# [17] = molecular target: T12, ETV3 (Homo sapiens, UniProt P41162-2 1-143); settings: protein: recombinant; tags: N-terminal GST; dsDNA, one strand shown
# T12 sequence: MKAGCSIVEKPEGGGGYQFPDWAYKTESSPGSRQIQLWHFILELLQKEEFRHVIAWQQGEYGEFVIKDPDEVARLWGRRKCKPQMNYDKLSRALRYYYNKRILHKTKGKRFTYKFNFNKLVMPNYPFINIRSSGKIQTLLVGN
# How it was run: as §1
# [18] = molecular target: ETV6 (Homo sapiens, UniProt P41212 1-452); settings: protein: recombinant; tags: N-terminal GST; dsDNA, one strand shown
# Chain of ETV6 (P41212 whole entry): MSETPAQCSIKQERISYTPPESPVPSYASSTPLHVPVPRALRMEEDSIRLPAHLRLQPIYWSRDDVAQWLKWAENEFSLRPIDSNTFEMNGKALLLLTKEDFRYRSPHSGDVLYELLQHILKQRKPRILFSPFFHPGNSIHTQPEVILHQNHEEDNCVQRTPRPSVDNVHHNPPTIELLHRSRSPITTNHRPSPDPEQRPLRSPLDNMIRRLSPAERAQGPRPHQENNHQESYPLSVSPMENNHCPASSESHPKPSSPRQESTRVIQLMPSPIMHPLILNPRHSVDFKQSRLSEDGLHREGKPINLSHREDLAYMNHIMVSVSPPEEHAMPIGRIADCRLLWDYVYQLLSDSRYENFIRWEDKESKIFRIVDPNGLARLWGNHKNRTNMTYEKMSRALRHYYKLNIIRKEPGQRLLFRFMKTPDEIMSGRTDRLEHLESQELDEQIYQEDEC
# How it was run: as §1
sequence,measurement,setting,value
TCGTCT,binding signal,[1],"1.3 fold enrichment (6-mer frequency, TF over GST control)"
same,binding signal,[2],"1.33 fold enrichment (6-mer frequency, TF over GST control)"
same,binding signal,[3],"1.46 fold enrichment (6-mer frequency, TF over GST control)"
same,binding signal,[4],"1.27 fold enrichment (6-mer frequency, TF over GST control)"
same,binding signal,[5],"1.35 fold enrichment (6-mer frequency, TF over GST control)"
same,binding signal,[6],"1.32 fold enrichment (6-mer frequency, TF over GST control)"
same,binding signal,[7],"1.36 fold enrichment (6-mer frequency, TF over GST control)"
same,binding signal,[8],"1.52 fold enrichment (6-mer frequency, TF over GST control)"
same,binding signal,[9],"1.37 fold enrichment (6-mer frequency, TF over GST control)"
same,binding signal,[10],"1.41 fold enrichment (6-mer frequency, TF over GST control)"
same,binding signal,[11],"1.4 fold enrichment (6-mer frequency, TF over GST control)"
same,binding signal,[12],"1.43 fold enrichment (6-mer frequency, TF over GST control)"
same,binding signal,[13],"1.46 fold enrichment (6-mer frequency, TF over GST control)"
same,binding signal,[14],"1.37 fold enrichment (6-mer frequency, TF over GST control)"
same,binding signal,[15],"1.21 fold enrichment (6-mer frequency, TF over GST control)"
same,binding signal,[16],"1.32 fold enrichment (6-mer frequency, TF over GST control)"
same,binding signal,[17],"1.23 fold enrichment (6-mer frequency, TF over GST control)"
same,binding signal,[18],"1.34 fold enrichment (6-mer frequency, TF over GST control)"
